Compound activity (PubChem)
A selection: hits, their analogues and other compounds. The true share with any hit is near 19%.
VP16 counter – VP16 counterscreen qHTS for inhibitors of ROR gamma transcriptional activity; Drosophila S2 Gal4-VP16 UAS-luciferase, luminescence, 20 h; Potency, µM (top dose mostly 53.6 µM), without a hit: at the highest dose activity, negative = inhibition, hits mostly inhibitors; actives 3.5% (n = 310,000); AID 2546, 2010;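 also: Gal4-VP16 expression switched on by copper sulfate through the metallothionein promoter; nearly all actives have a fitted effect of over 50% in size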
TDP1 cell CPT – qHTS for Inhibitors of human tyrosyl-DNA phosphodiesterase 1 (TDP1): qHTS in cells in presence of CPT. chicken DT40 Tdp1-/-;hTDP1 cells + 20 nM CPT, ATP luminescence, 48 h. Potency, µM (titrated, usually from 46.2 µM), inactives show top-dose activity change, negative = growth inhibition, hits mostly inhibitors. actives 12% (n = 420,000). AID 686979, 2013; also: nearly all actives have a fitted effect of over 55% in size
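Chicken DT40 Tdp1-/- cells stably complemented with human TDP1 were seeded at 400 cells/well in medium containing 20 nM camptothecin, exposed to pin-transferred compounds, and grown at 37 °C for at least 48 hr. Viability was read as ATP luminescence.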
TDP1 inh – qHTS Assay for Inhibitors of Tyrosyl-DNA Phosphodiesterase (TDP1). actives 0.28% (n = 350,000). Potency, µM (titrated, usually from 130 µM), without a hit: at the highest dose activity change, negative = inhibition, most hits filed as inhibitors. recombinant TDP1, AlphaScreen DNA substrate cleavage. AID 485290, 2010. Tyrosyl-DNA phosphodiesterase 1 (Homo sapiens), Q9NUW8; also: nearly all actives have a fitted effect of over 40% in size
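AlphaScreen read-out: signal falls as enzyme removes the 3' tyrosine-FITC from a 5'-biotinylated DNA oligo (15 nM, 5 min, RT). Enzyme was E. coli-made recombinant Tdp1 at 1 nM, exposed to compound for 15 min beforehand; beads 10 ug/ml, 10 min.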
TDP1 cell noCPT – qHTS for Inhibitors of human tyrosyl-DNA phosphodiesterase 1 (TDP1): qHTS in cells in absence of CPT; Potency, µM (top dose mostly 46.2 µM), for inactives: top-dose activity change, negative = growth inhibition, most hits filed as inhibitors; DT40 Tdp1-/- hTDP1 cells, no CPT, ATP luminescence, 48 h; AID 686978, 2013; actives 15% (n = 420,000); also: nearly all actives have a fitted effect of over 55% in size
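A cellular qHTS used chicken DT40 cells lacking endogenous Tdp1 but carrying stably transfected human TDP1. Compounds were applied without camptothecin, and cell growth kinetics were judged by ATP-dependent luminescence after ≥48 hr.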
RORg inh – qHTS for inhibitors of ROR gamma transcriptional activity. Nuclear receptor ROR-gamma (Mus musculus), P51450. AID 2551, 2010. actives 5.4% (n = 310,000). Drosophila S2 Gal4-RORgamma UAS-luciferase reporter, 20 h. Potency, µM (top dose mostly 53.6 µM), without a hit: top-dose activity change, negative = inhibition, usual class: inhibitors; also: nearly all actives have a fitted effect of over 60% in size
Target sequence (P51450 whole entry, looked up, the tested form may be a part): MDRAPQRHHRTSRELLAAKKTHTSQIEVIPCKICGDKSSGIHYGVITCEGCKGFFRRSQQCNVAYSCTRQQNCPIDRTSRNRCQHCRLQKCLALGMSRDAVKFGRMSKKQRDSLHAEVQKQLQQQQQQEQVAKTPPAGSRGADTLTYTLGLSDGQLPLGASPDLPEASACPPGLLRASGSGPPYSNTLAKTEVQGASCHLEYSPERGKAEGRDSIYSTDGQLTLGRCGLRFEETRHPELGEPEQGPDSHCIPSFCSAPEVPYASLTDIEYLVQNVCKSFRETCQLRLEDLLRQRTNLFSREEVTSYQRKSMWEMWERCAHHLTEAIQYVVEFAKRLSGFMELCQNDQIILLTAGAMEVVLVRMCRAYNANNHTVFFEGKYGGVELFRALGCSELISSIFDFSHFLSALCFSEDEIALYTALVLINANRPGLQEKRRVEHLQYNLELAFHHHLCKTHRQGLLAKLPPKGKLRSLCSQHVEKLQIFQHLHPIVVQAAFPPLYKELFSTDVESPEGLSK
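Using a luciferase readout, inhibitors were identified by reduced reporter activity in Drosophila cells coexpressing a copper-inducible Gal4–ROR gamma fusion and UAS-driven Photinus luciferase, incubated 20 hr after 700 uM copper sulfate.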
* hit, by the source's call; ? = inconclusive; nt = no result given; [ ] = remark or other dose. Calls follow the shape of the dose curve; as a rule, active = well fitted curve in the direction sought with a large enough effect; inconclusive = small, poorly fitted or top-dose-only effect, or another doubt; inactive = no such curve, though single readings can be large; an effect the other way counts as inactive or inconclusive. % is scaled to controls: 0 for no effect and ±100 for the full control effect; potency is read from the fitted curve at half-maximal effect.

SMILES	VP16 counter	TDP1 cell CPT	TDP1 inh	TDP1 cell noCPT	RORg inh
CC(=O)C1CCC2C3CCC4CC(=O)CCC4(C)C3C=CC12C (configuration not stated)	nt	-16%	nt	15µM*	nt
CCC(=O)N1N=C(c2ccc(NS(=O)(=O)c3ccccc3)cc2)CC1c1ccco1 (configuration not stated)	nt	?	2%	23µM*	nt
Cc1ccc(-n2c(SCCC(C)C)nc3sc4c(c3c2=O)CC(C)(C)OC4)cc1	nt	-28%	nt	-9%	nt
COc1cccc(-c2cc(C(=O)NC3CCCC3)no2)c1	-20%	-14%	1%	-26%	-33%
Cc1ccc(CC(=O)OCC(=O)c2ccc[nH]2)cc1C	nt	-23%	-6%	-3%	nt
CCn1c(=O)c(C(=O)NCc2ccccc2)c(O)c2ccccc21	16µM*	-20%	nt	?	?
O=C(c1ccccc1)C(c1ccccc1)c1ccccc1	nt	3%	?	-25%	nt
CCCC(=O)NC(c1ccc(OC)cc1)c1ccc2cccnc2c1O (configuration not stated)	4.5µM*	2.3µM*	10%	2.6µM*	1.8µM*
Cc1nn(-c2ccc(N3CCCC3)nn2)c(C)c1CCC(=O)Nc1ccc(F)c(Cl)c1	nt	18µM*	7%	26µM*	nt
Clc1cccc(CSc2ncn(-c3ccccc3)n2)c1	29%	-9%	-13%[56.1 µM]	-6%	23%
COC(=O)c1ccccc1NC(=O)C1CCCN(S(=O)(=O)c2ccc(F)cc2)C1 (configuration not stated)	5%	15µM*	6%	10µM*	30%
Cc1ccc(S(=O)(=O)N2CCN(C(=O)c3ccc(S(=O)(=O)N4CCCC4)cc3)CC2)cc1	-12%	-6%	6%	11%	-8%
CCN(CC)S(=O)(=O)c1ccc(C)c(NC(=S)N2CCN(Cc3ccc4c(c3)OCO4)CC2)c1	22µM*	21µM*	-10%	21µM*	11µM*
COc1ccc(N2C(=O)CC(N3CCC(c4nc5ccccc5[nH]4)CC3)C2=O)cc1 (configuration not stated)	-7%	?	4%	?	-7%
CCCCn1nnnc1C(C1CC1)N1CCN(C/C=C/c2ccccc2)CC1 (configuration not stated)	nt	?	nt	16µM*	nt
CSc1nc2nc(-c3ccccc3)cc(=O)n2[nH]1	-9%	-27%	-1%	?	-23%
COc1cccc(S(=O)(=O)Nc2ccc(C(=O)N3CCCCCC3)cc2)c1	8.9µM*	?	-3%	?	8.9µM*
O=C(NC1CCCCCC1)C1CCN(C(=O)N2CCOc3ccc(Cl)cc32)CC1	nt	26µM*	8%	?	nt
CCOc1ccc(/C=C/C(=O)NCCc2ccc(OC)c(OC)c2)cc1	-2%	?	6%	23µM*	4%
COC(=O)c1cc(Sc2cccc(Cl)c2Cl)ccn1	11µM*	?	-4%	-50%	?
COc1ccc(N2CCN(C(=O)c3ccccc3F)CC2)c([N+](=O)[O-])c1	-1%	?	6%	?	2%
